# Screening data from PubChem BioAssay.
# pCIP destab: p/CIP-EGFP fusion destabilizers, primary screen, fluorescence, F442A cells. 16 h. decrease of EGFP signal, % at 10 µM. hit rate 0.01% among 290,000;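 active means EGFP signal decrease of at least 30% at 10 µM or well 3 SD below plate mean, unless failing retest; inactive means the rest, including hits failing retest or dose response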
# Target sequence (Q05BA5 1-1403): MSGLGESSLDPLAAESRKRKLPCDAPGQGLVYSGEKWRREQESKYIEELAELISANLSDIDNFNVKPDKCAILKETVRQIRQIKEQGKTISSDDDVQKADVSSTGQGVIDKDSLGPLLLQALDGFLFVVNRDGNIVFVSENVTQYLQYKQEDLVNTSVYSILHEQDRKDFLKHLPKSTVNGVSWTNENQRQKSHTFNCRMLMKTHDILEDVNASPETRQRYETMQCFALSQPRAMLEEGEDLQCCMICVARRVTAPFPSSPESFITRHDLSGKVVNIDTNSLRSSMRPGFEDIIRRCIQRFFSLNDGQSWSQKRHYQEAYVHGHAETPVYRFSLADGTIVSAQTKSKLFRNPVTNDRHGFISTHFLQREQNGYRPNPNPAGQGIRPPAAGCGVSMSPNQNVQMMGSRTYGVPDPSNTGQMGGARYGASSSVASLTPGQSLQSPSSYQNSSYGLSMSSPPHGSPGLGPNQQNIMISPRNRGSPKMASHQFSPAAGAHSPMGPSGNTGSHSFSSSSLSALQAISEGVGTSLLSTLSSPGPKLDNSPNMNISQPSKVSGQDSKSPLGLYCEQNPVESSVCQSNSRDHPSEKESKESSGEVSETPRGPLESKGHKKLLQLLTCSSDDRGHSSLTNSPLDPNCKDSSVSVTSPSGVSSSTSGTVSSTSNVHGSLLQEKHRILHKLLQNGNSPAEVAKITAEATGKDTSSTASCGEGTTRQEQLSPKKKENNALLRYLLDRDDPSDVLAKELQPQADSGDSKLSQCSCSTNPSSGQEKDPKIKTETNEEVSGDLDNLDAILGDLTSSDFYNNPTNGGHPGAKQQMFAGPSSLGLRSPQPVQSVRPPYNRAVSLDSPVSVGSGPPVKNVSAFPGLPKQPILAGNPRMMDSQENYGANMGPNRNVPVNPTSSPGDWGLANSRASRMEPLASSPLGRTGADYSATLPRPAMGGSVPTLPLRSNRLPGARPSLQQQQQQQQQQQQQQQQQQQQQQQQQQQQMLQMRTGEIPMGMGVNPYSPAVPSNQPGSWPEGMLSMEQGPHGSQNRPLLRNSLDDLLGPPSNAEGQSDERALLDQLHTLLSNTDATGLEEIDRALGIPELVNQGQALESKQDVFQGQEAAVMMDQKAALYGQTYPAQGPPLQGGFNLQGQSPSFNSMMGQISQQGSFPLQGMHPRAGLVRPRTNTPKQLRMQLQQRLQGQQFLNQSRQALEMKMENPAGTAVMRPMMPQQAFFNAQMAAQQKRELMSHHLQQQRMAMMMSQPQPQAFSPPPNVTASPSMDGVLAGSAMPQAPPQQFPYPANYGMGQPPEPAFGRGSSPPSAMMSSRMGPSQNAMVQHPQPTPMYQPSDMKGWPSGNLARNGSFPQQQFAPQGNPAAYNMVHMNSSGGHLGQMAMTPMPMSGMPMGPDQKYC
# GRIN3A LBD mod: binders of NR3A ligand-binding domain, primary screen, biophysical, differential scanning fluorimetry, uHTS | NR3A LBD differential scanning fluorimetry, Tm shift; 0% = protein alone, 100% = glycine-bound protein | Tm shift relative to glycine control, % at 25 µM | hit rate 2.5% among 340,000 | AID 1259313, 2017;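 active means melting temperature shift of at least 10% of the positive control shift, at one fixed dose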
# FAS TE block: FAS thioesterase domain inhibitors, primary screen, biochemical, fluorescence intensity, uHTS; recombinant FAS-TE, OMFH fluorogenic substrate, fluorescence endpoint; Fatty acid synthase (Homo sapiens), P49327; AID 602261, 2012; hit rate 0.67% among 360,000; inhibition, % at 15 µM;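 active means compounds whose normalised, plate-corrected inhibition of enzyme fluorescence in the single-dose primary screen is 50% or more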;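 further: 0% = DMSO with enzyme and 100% = substrate without enzyme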
# MPTP inh: mitochondrial permeability transition pore inhibitors, primary screen, biochemical, isolated mouse mitochondria, absorbance | Ca2+ swelling absorbance, 30 min | inhibition, % at 10 µM | hit rate 1.4% among 360,000 | AID 602449, 2012;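 active means inhibition of 50% or more, scaled per plate between neutral and stimulator controls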;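 further: 0% = DMSO wells given calcium and 100% = 1 mM EGTA wells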
# MIN6 prolif-1: inducers of MIN6 beta-cell proliferation, primary screen, ATP luminescence, uHTS; MIN6 cells proliferation, ATPlite luminescence, 48 h; cells starved in 0.2% serum; 100% = growth in 10% serum; proliferation, % at 10 µM; hit rate 0.29% among 330,000; AID 2380, 2010;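 active means compounds whose signal lies at least 3.5 SD above the mean of all wells on their plate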;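 further: 0% = DMSO-treated cells in low-serum medium and 100% = 10% serum control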
# MIN6 prolif-2: inducers of beta-cell proliferation in MIN6, confirmation, MIN6 cells, mouse. shares compounds with MIN6 prolif-1. ATPlite luminescence, 48 h; cells kept in 0.2% serum; scaled between 0.2% and 10% serum. proliferation increase, % at 50 µM. 920 tested, under 10 active. AID 463095, 2010;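 active means proliferation increase above 40% at any of the four tested concentrations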
# The depositor's hits bear a star; nt = no result given. Compounds with a hit are over-represented: about 4.1% of the library has one in this group of screens.
SMILES,pCIP destab,GRIN3A LBD mod,FAS TE block,MPTP inh,MIN6 prolif-1,MIN6 prolif-2
CN1OC[C@@H]2CN(C(=O)Nc3ccccc3)[C@H](c3ccc(N4CCCCC4)cc3)C[C@@H]21,nt,nt,-15,-2,nt,nt
CCOc1ccc(C(=O)Nc2ccc(N3CCN(C(C)=O)CC3)cc2)cc1[N+](=O)[O-],2,-2,6,3,1,nt
Cc1cccc(NC2=Nc3ccccc3N3C2=Nc2c(c(C)nn2-c2ccccc2)C3c2ccc(O)c(O)c2)c1 (stereo not given),-5,22*,21,3,-7,nt
O=C(NC1CCCCCC1)C1CCN(S(=O)(=O)c2ccc(F)cc2)CC1,3,1,-4,0,6.5*,1
CC(C)C[C@H]1CN(CCCC[C@H]2CNC(=O)C(=O)N2CCc2ccc(O)cc2)C(=O)C(=O)N1Cc1ccccc1,nt,nt,-7,-1,nt,nt
Cc1cc(C)c(C)c(S(=O)(=O)Nc2ccccc2C(=O)NCCCN2CCOCC2)c1C,1,2,-5,1,8.2*,-6
CC(=O)CCc1ccc(OCCCOc2cccc3cccnc23)cc1,-12,-1,5,1,5.7*,-6
CCOC(=O)C(CC)Sc1nc2c(c(=O)[nH]c(=O)n2C)n1C/C=C(/C)Cl (stereo not given),-2,0,4,1,5.4*,-6
Cc1cccc(-c2n[nH]c(=S)n2Cc2ccccc2)c1,-10,2,-10,-6,6.3*,-4
Cn1c(SCC(=O)c2ccccc2)nnc1C1COc2ccccc2O1 (stereo not given),2,1,2,1,5.6*,0
CC1(C(=O)Nc2cnc3ccccc3c2)CCN1Cc1ccccc1OC(F)F (stereo not given),nt,nt,16,1,nt,nt
Cn1cc(/C=C(\C#N)C(=O)Nc2ncc(Cc3cccc(Cl)c3)s2)c2ccccc21,-6,nt,nt,nt,0,nt
COc1ccc(CN2CC[C@@H]3CN(C(C)=O)[C@H](c4ccccc4Br)C[C@@H]32)cc1,nt,nt,-9,0,nt,nt
Cc1ccc(S(=O)(=O)NC2=NCN(CCOC(=O)c3ccc([N+](=O)[O-])cc3)CN2)cc1,5,-1,6,-2,8.4*,0
O=S(=O)(c1ccccc1Cl)N1CCCC(c2nc(-c3cccnc3)no2)C1 (stereo not given),2,-1,-1,0,7.4*,-4
CCOC(=O)C1CCN(c2cc3c(cc2NC(=O)c2ccccc2Cl)n(C)c(=O)n3C)CC1,-9,0,9,-2,15*,-6
CCN1C(=O)/C(=C2/SC(C)=C(C)N2CC)SC1=S,-4,-1,-1,4,7.5*,1
CCC(Cc1ccccc1)NC(=O)Cn1cccc1C(=O)c1ccccc1 (stereo not given),27,0,8,1,16*,-6
COc1cccc(C(=O)Nc2ccc3c(c2)C(=O)NC3=O)c1,0,-3,-6,-1,9.1*,0
COc1ccc([C@H]2C[C@@H](O)[C@H](n3cc(C4CC4)nn3)CN2C(=O)c2cccs2)cc1,nt,nt,-6,-2,nt,nt
COCCNC(=S)N(CCc1c(C)[nH]c2ccc(F)cc12)Cc1ccco1,2,-3,18,1,-1,nt
COc1ccc(CCN(C)C(=O)c2cc(-c3ccccc3)nc3ccc(C)cc23)cc1OC,-3,-3,4,0,11*,-6
COc1cccc(-c2oc3c(c2C(=O)OCCN2CCCCC2)C(O)CCC3)c1 (stereo not given),nt,nt,-5,0,nt,nt
Cc1ccc(S(=O)(=O)N2CCN(C(=O)COC(=O)Cc3cccc(C(F)(F)F)c3)CC2)c(C)c1,nt,2,22,1,-4,nt
COc1cccc(NC(=O)CN(C)C(=O)c2cn(-c3ccccc3)nc2-c2cccnc2)c1,nt,0,-1,0,9.5*,-4
SMILES,pCIP destab,GRIN3A LBD mod,FAS TE block,MPTP inh,MIN6 prolif-1,MIN6 prolif-2
Cc1ccc(NS(=O)(=O)c2cccc(C(=O)N/N=C/c3ccc4c(c3)OCCO4)c2)c(C)c1,-17,5,28,5,0,nt
COc1ccccc1C(=O)Nc1sc(C(=O)N2CCCC2)c(C)c1C#N,-2,-1,2,-1,8.8*,10
CCN(CC)S(=O)(=O)c1ccc(C)c(NC(=O)CNc2cccc(S(=O)(=O)N3CCCC3)c2)c1,nt,1,2,1,2,nt
N#Cc1cccc(NC(=O)c2ccccc2C(=O)O)c1,-12,-1,-3,-1,-1,nt
COc1ccc(OC(F)(F)F)cc1CC1(C)C(=O)Nc2ccc(S(=O)(=O)NC3CCCCC3)cc21 (stereo not given),nt,nt,20,1,nt,nt
Cc1ccc(OC(C)C(=O)Nc2ccc3c(c2)n(C)c(=O)n3C)cc1C (stereo not given),-14,-4,-2,0,7.8*,0
COC(=O)C1=C(Cn2cnc3ccccc32)NC(=O)NC1c1cc(C)ccc1C (stereo not given),-13,-2,-5,0,5.4*,-6
CC(=O)Nc1ccc(S(=O)(=O)NC(=O)C23CC4CC(CC(C4)C2)C3)cc1,0,2,-5,-2,7.5*,-2
Cc1cc(=O)n(Cc2ccccc2)c2ccccc12,13,0,-3,1,9.2*,3
CC1=C(C(=O)N(C)C)CC(CC(=O)NCc2cccs2)C(=O)N1Cc1ccc(C(C)(C)C)cc1 (stereo not given),nt,nt,-4,-1,nt,nt
CCN(CC)C(=O)Oc1cc(COC)nc(-c2ccccc2)n1,0,5,1,2,5.3*,1
O=C(c1ccco1)c1cn(CC(=O)N2CCCc3ccccc32)c2ccccc12,-4,-1,13,12,0,nt
COc1ccccc1CCC(=O)Nc1ccc(S(=O)(=O)Nc2nccs2)cc1,nt,-3,-7,-1,13*,1
CCN1CCc2c(C#N)c(N3CCCCC3)nc(N3CCOCC3)c2C1,-7,2,-1,0,1,nt
CCOC(=O)Cc1cc(=O)n2[nH]c(C)c(-c3ccccc3)c2n1,-14,-2,-9,-1,6.1*,-3
O=C1c2ccccc2C(c2nnnn2-c2ccc3c(c2)OCCO3)N1CCCn1ccnc1 (stereo not given),nt,nt,-10,-1,nt,nt
COc1cccc(C2CC(c3ccccc3)Nc3nc(N)nn32)c1 (stereo not given),5,0,-6,-2,-3,nt
Cc1c([N+](=O)[O-])c2ccc(O)cc2n1-c1ccccc1,-2,-2,0,2,15*,8
COc1ccc(C2(C)NC(=O)N(CC(=O)Nc3ccc(-c4nc5ccc(C)cc5s4)cc3)C2=O)cc1 (stereo not given),-12,-1,4,-2,-5,nt
CC(C)(C)S(=O)N1Cc2cc(C(=O)NCc3ccc(Oc4ccccc4)cc3)nc(-c3cccc(-c4cc5ccccc5o4)c3)c2[C@@H]1CCO (stereo not given in full),nt,nt,-10,0,nt,nt
CCOC(=O)[C@]12CCC=C1N(Cc1ccc3c(c1)OCO3)C(=O)[C@H](CC(=O)NCCCN1CCCC1=O)C2,nt,nt,-13,-2,nt,nt
